From PubChem BioAssay (NCI)
Compounds without any hit were thinned out: in the full panel of roughly 83,000, 20% have a hit.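 Activity criterion: percent growth below 10, measured after cells in 96-well plates were exposed to a single compound concentration for 48 hours.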 Unmarked numbers belong to inactive results. Activity calls are given as the source filed them.

What was measured:
Experiment in all cases: NCI-60 one-dose screen, 48 h (100 = growth as untreated, 0 = no growth, -100 = all killed)
Details in all cases: 10 µM
SN12C renal = system: SN12C renal
UO-31 renal = system: UO-31 renal
TK-10 renal = system: TK-10 renal
ACHN renal = system: ACHN renal
CAKI-1 renal = system: CAKI-1 renal
A498 renal = system: A498 renal
CCRF-CEM leukemia = system: CCRF-CEM leukemia
MOLT-4 leukemia = system: MOLT-4 leukemia
SR leukemia = system: SR leukemia
RPMI-8226 leukemia = system: RPMI-8226 leukemia
OVCAR-8 ovarian = system: OVCAR-8 ovarian
OVCAR-5 ovarian = system: OVCAR-5 ovarian
OVCAR-4 ovarian = system: OVCAR-4 ovarian
SK-OV-3 ovarian = system: SK-OV-3 ovarian
IGROV1 ovarian = system: IGROV1 ovarian
OVCAR-3 ovarian = system: OVCAR-3 ovarian
HS 578T breast = system: HS 578T breast
NCI/ADR-RES ovarian = system: NCI/ADR-RES ovarian
T-47D breast = system: T-47D breast

SMILES | growth (SN12C renal) [%] | growth (UO-31 renal) | growth (TK-10 renal) | growth (ACHN renal) | growth (CAKI-1 renal) | growth (A498 renal) | growth (CCRF-CEM leukemia) | growth (MOLT-4 leukemia) | growth (SR leukemia) | growth (RPMI-8226 leukemia) | growth (OVCAR-8 ovarian) | growth (OVCAR-5 ovarian) [%] | growth (OVCAR-4 ovarian) | growth (SK-OV-3 ovarian) | growth (IGROV1 ovarian) | growth (OVCAR-3 ovarian) | growth (HS 578T breast) | growth (NCI/ADR-RES ovarian) | growth (T-47D breast)
COc1ccc(-c2nc(-c3nc4cc(Cl)c(Cl)cc4[nH]3)c3ccccn23)cc1 | 81.8 | 36% | 2.57% (active) | 28.5% | 43.5% | 41.5% | 79.1% | 77.3% | 45.6% | 49.9% | 31.6% | 91.6 | -34.2% (active) | -25.1% (active) | 75.9% | 39% | 12.9% | 51.4% | 66.5%
COc1ccc2c(c1OC)O/C(=C\c1ncc([N+](=O)[O-])n1C)C2=O | 11.8 | -42.8% (active) | 14.7% | -2.65% (active) | -27.5% (active) | 68.8% | 4.93% (active) | 1.01% (active) | 6.02% (active) | 34.9% | -18.2% (active) | 53.7 | 78.9% | 24.8% | -14.8% (active) | -24.2% (active) | 46.5% | 15.1% | 94.8%
COc1cc(Cl)cc(-c2nn(-c3cccc(NC(=O)Nc4ccc(Cl)c(Cl)c4)c3)cc2-c2ccncc2)c1 | 15.5 | 0.635% (active) | 19.8% | 9.65% (active) | 7.49% (active) | -9.54% (active) | 5.73% (active) | -16.1% (active) | -18.5% (active) | -4.44% (active) | 1.93% (active) | 37.8 | 13.3% | 14.2% | 36.7% | 4.12% (active) | 28.5% | 8.59% (active) | 18.6%
CCCCCCc1cc(N=Nc2ccc(S(=O)(=O)Nc3cc(C)nc(C)n3)cc2)c(O)cc1O | 97.2 | 74.5% | 107% | 99.1% | 98.9% | 98.7% | 94.8% | 88.7% | 91.9% | 95.5% | 99.7% | 113 | 108% | 101% | 96.2% | 109% | 110% | 99.9% | 93.9%
O=C1/C(=C\c2ccc(Br)cc2)CN(C(=O)c2ccccc2F)C/C1=C\c1ccc(Br)cc1 | 14.4 | -53.6% (active) | 55.2% | 32.3% | 7.2% (active) | 74.9% | -10.4% (active) | 4.49% (active) | -27.4% (active) | -37.7% (active) | 1.47% (active) | 69.4 | 18.2% | 27.2% | -31.4% (active) | -52.6% (active) | 24.1% | 12.7% | 53.3%
CN(C)C=Nc1cc(Cl)ccc1Cl | 97.7 | 100% | 116% | 109% | 96.5% | 105% | 97.4% | 108% | 108% | 98.9% | 114% | 104 | 99.9% | 110% | 118% | 113% | 117% | 107% | 108%
CC(=O)N1N=C(c2ccc(Cl)cc2)CC1c1sc(Cl)nc1Cl (centres undefined) | 69.6 | 40.9% | 68.8% | 105% | 75.9% | 9.27% (active) | 93.4% | 77.6% | 58.5% | 87.5% | 78% | 96.9 | 66.4% | 83.2% | 59.1% | 75.6% | 98.2% | 80.7% | 75.1%
C#Cc1ccc(-n2c(/C=C/c3ccc(O)c(OC)c3)nc3ncccc3c2=O)cc1 | 98.4 | 73.9% | 139% | 97.3% | 96% | 94% | 91.4% | 86.1% | 80.9% | 83.5% | 97.1% | 108 | 80.8% | 107% | 95.6% | 100% | 104% | 109% | 91.1%
O=C1/C(=C\c2ccc(F)cc2)CN(C(=O)c2ccc([N+](=O)[O-])cc2)C/C1=C\c1ccc(F)cc1 | 46.9 | 24.3% | 87.3% | 44.3% | 39.4% | 52% | 7.75% (active) | 27.2% | -19.3% (active) | -13.3% (active) | 19.5% | 77.1 | 50.5% | 50.8% | 33.9% | 10.3% | -9.57% (active) | 24.3% | 64.5%
O=C(Nc1cccc(-n2cc(-c3ccncc3)c(-c3ccc(O)c(Cl)c3)n2)c1)c1cc(C(F)(F)F)cc(C(F)(F)F)c1 | 63.6 | 47.8% | 62% | 44.8% | 30.7% | 57.2% | 29.5% | 34.4% | 39.1% | 28.8% | 42.9% | 75 | 53.9% | 87.7% | 71.8% | 35.7% | 60.2% | 58.5% | 25.6%
CC(=O)C1CCC2C3CC(F)C4=CC(=O)CCC4(C)C3C(O)CC12C (centres undefined) | 92 | 75.8% | 122% | 99.7% | 96.1% | 116% | 93.6% | 85.8% | 92.9% | 83.4% | 94.2% | 105 | 98.6% | 83.9% | 97.2% | 114% | 122% | 94.9% | 119%
N#CCCN1C/C(=C/c2ccccc2)C(=O)/C(=C/c2ccccc2)C1 | 25.3 | 51.6% | 95.6% | 8.94% (active) | 19.1% | 106% | -1.14% (active) | 4.56% (active) | -2.02% (active) | -14.4% (active) | 0.855% (active) | 84.4 | 40.5% | 67.8% | 55.8% | 16% | -9.54% (active) | 1.6% (active) | 68%
COc1ccc(Oc2nc(NC3CCCC3)nc(Sc3ccc(OC)cc3)n2)cc1 | 78.9 | 57.5% | 109% | 79.5% | 49.3% | 65.5% | 53.2% | 40.2% | 45.7% | 63.7% | 65.4% | 91.1 | 74.3% | 82.8% | 64.9% | 77.1% | 83.8% | 66.2% | 55.9%
COc1cc2cc3c(nc2cc1OC)CCN3Cc1ccc(NC(=O)Nc2cc(C(F)(F)F)cc(C(F)(F)F)c2)cc1 | 74.3 | 57.7% | 85.6% | 69.6% | 69.4% | 58.4% | 51.7% | 36.9% | 55.2% | 54.2% | 61.7% | 92.6 | 80.5% | 95.2% | 84.3% | 51.6% | 77.4% | 60.5% | 71.5%
COc1ccc(OC)c(NC(=O)c2sc3nc4c(cc3c2N)C(=O)CCC4)c1 | 95.5 | 84.7% | 98% | 106% | 86.3% | 3.5% (active) | 84.4% | 93.1% | 73.7% | 95.8% | 96.1% | 101 | 109% | 44.7% | 96.4% | 118% | 96.8% | 91% | 93.9%
Cc1cc2c(C)c3cc(C)c(N)cc3nc2cc1N | 12.5 | 7.87% (active) | -4.14% (active) | 9.76% (active) | 14.8% | -5.82% (active) | 6.08% (active) | -7.23% (active) | -24.3% (active) | 0.782% (active) | -6.68% (active) | 12.3 | -2.48% (active) | 13.3% | -1.9% (active) | 14.9% | 15.6% | 69.2% | -2.32% (active)
